# SW480 rereplic = induces DNA re-replication in SW480 colon adenocarcinoma cells | SW480 DNA re-replication, Hoechst DNA content imaging, 48 h | Potency, µM (series often up to 46.1 µM), usual class: activators | 340,000 compounds, 1.8% hits | AID 624297; note: nearly all actives have a fitted effect of over 55% in size
#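 First, 250 cells per well were seeded. Next, compound or vehicle (23 nL) was pinned in, plates sat 48 hr at 37 C. Finally Hoechst was added for 40 min before fluorescence scanning.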
# KB-V1 cytotox = kills drug-selected multidrug resistant KB-V1 cells; KB-V1 MDR cells viability, CellTiter-Glo, 72 h; Potency, µM (doses to about 46.1 µM), usual class: cytotoxic; 400,000 compounds, 3.4% hits; AID 1347076; note: nearly all actives have a fitted effect of over 60% in size
#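 Readout: CellTiter-Glo luminescence, 10 min after addition. Cells: KB-V1 MDR subline, 72 h at 37 degrees C with compound. Analysis: corrected, normalized data fitted to concentration-effect curves.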
# ELG1 repair inh = inhibitors of ELG1-dependent DNA repair in HEK293T cells | HEK293T ELG1-luciferase reporter, luminescence, 16 h; DNA damage induced by 5-fluorouridine | AID 504467 | Potency, µM (highest dose often 46.1 µM), usual class: inhibitors | 330,000 compounds, 2.3% hits; note: nearly all actives have a fitted effect of over 55% in size
#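 HEK293T cells expressing luciferase-tagged ELG1 (2,000/well) received 5-Fluorouridine plus compound or DMSO for 16 hr at 37 °C. Luciferase was read by ONE-Glo luminescence after 30 min at room temperature.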
# KB-3-1 tox = KB-3-1 parental cell cytotoxicity | KB-3-1 viability, CellTiter-Glo ATP luminescence, 72 h | Potency, µM (doses to about 46.1 µM), actives largely listed as cytotoxic | 400,000 compounds, 1.4% hits; note: nearly all actives have a fitted effect of over 60% in size
#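 Viability of parental KB-3-1 cells, measured by CellTiter-Glo luminescence, followed a 72 h incubation at 37 °C with pinned compounds in phenol-red-free DMEM containing 10% FBS.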
# MCF10A rereplic = inducers of DNA re-replication in MCF 10A breast cells; MCF 10A DNA re-replication, Hoechst nuclear intensity, 48 h; Potency, µM (titrated, usually from 46.1 µM), actives largely listed as activators; 350,000 compounds, 2.9% hits; note: nearly all actives have a fitted effect of over 50% in size
# Hits are given with their value; i = inactive; ? = inconclusive; nt = no result shown; [ ] = another dose, or the depositor's remark. Sampled rows, rich in hits. Any-hit rate of the full collection: about 8.1%. Calls come from the whole dose curve; as a rule, active = well fitted curve in the direction sought with a large enough effect; inconclusive = small, poorly fitted or top-dose-only effect, or another doubt; inactive = no such curve, though single readings can be large; an effect the other way counts as inactive or inconclusive.
SMILES,SW480 rereplic,KB-V1 cytotox,ELG1 repair inh,KB-3-1 tox,MCF10A rereplic
C=CCNCc1cccn1-c1sc2c(c1C#N)CCCC2,i,i,?,i,i
CCOC(=O)c1cnc(Nc2nc3ccccc3o2)nc1CSc1nnc(C)s1,0.65µM,?,nt,i,?
O=c1[nH]c(NCc2ccco2)nnc1Cc1ccccc1Cl,7.3µM,?,nt,5.8µM,?
CC(C)N1CCc2c(sc(NC(=O)c3ccc4ccccc4c3)c2C(N)=O)C1,15µM,?,i,?,9.2µM
O=C(Nc1ccc(SC(F)F)cc1)c1ccc2c(=O)n3c(nc2c1)CCC3,?,i,?,i,?
NC(=O)c1cc(N2C(=O)C=CC2=O)ccc1Cl,?,i,i,i,18µM
Cc1ccc(NS(=O)(=O)c2cc(NC(=O)c3ccc4c(c3)NC(=O)CS4)ccc2C)c(C)c1,i,i,18.3µM,?,?
CCCN(CC(=O)Nc1ccc(F)c(F)c1F)C(=O)c1cc(S(=O)(=O)N(C)C)ccc1N1CCCC1,i,i,nt,i,i
O=C(CN1C(=O)c2ccccc2S1(=O)=O)c1ccc(O)c(O)c1,i,i,?,i,i
CCc1ccc(Nc2n[n+](-c3ccccc3)c(-c3ccc(N(CC)CC)cc3)s2)cc1,i,i,i,i,?
Cc1ccc2c(c1)[nH]c1c(N3CCN(Cc4ccccc4)CC3)ncnc12,?,?,18µM,?,?
CN(C)CCN(C(=O)c1ccccc1Cl)c1nc2c(Cl)cccc2s1,?,23µM,i,i,?
C/C(=N\Nc1nc(Cl)c(Cl)cc1Cl)c1ccc(S(=O)(=O)NCc2ccco2)cc1,?,11.6µM,?,?,?
O=C(CCNC(=O)c1ccccc1)Nc1ccc(Cl)c(S(=O)(=O)N2CCCCC2)c1,i,i,16.4µM,i,i
Cc1cc(Cc2cc(C)c(O)c(CO)c2)cc(CO)c1O,i,i,nt,?,i
CC(C)OC(=O)c1cc2c(ccn2-c2ccc(F)cc2)n1CC(=O)N1CCN(C(=O)c2ccco2)CC1,i,i,8.2µM,i,i
Cc1ccc2sc(NC(=O)CSc3nc(C)cc(C)c3C#N)nc2c1,2.8µM,i,?,i,i
CCOC(=O)N1CCN(C(=O)CN(c2ccc(OCc3ccccc3)cc2)S(C)(=O)=O)CC1,i,5.2µM,i,i,i
CCOC(=O)c1ccc(N2C(=O)c3n[nH]c(-c4ccco4)c3C2c2ccc(O)c(OCC)c2)cc1 (stereo unspecified),nt,i,nt,i,nt
Cc1ccc2nc(SCc3cccc([N+](=O)[O-])c3)nc(C)c2c1,i,?,i,i,?
COc1ccc2c(-c3ccccc3)cc(N3CCOCC3)nc2c1,i,i,i,i,21µM
CCOc1c2c(c(-c3ccc4c(c3)OCO4)c3cc(OC)c(OC)cc13)C(=O)OC2,nt,?,nt,1.3µM,nt
O=C(NC1CCCCC1)C1CC(=O)N(CCc2ccc(F)cc2)C1 (stereo unspecified),i,i,i,i,i
CCOC(=O)Cc1csc(NC(=O)CSc2nc(N)c3c(C)c(C)sc3n2)n1,i,8.2µM,?,i,i
COCCn1c(SCC(=O)N2CC(=O)Nc3ccccc32)nc2ccccc2c1=O,?,i,?,i,i
SMILES,SW480 rereplic,KB-V1 cytotox,ELG1 repair inh,KB-3-1 tox,MCF10A rereplic
CN1CCN(C(=O)C2=C[C@@H](c3ccc4c(c3)OCO4)C[C@@H](OCc3ccc(CO)cc3)O2)CC1,i,i,i,i,i
Cc1cccc2sc(N(CCCN(C)C)C(=O)CCc3ccccc3)nc12,?,16µM,i,?,?
Cc1ccccc1NC(=O)CSc1nc2cc3c(cc2cc1C)CCC3,6.51µM,i,i,?,?
COCc1cccc(NC(=O)Cc2cccc3ccccc23)c1,i,i,i,i,i
O=C(c1ccc(N2CCN(C(=O)c3cccc(F)c3)CC2)cc1)c1cccc(F)c1,i,4.1µM,?,i,?
Cc1sc(NC(=O)CN(C(=O)c2ccccc2F)C2CCCC2)c(C(N)=O)c1C,i,?,16.4µM,i,i
COc1ccc(S(=O)(=O)Nc2ccccc2C(=O)OC2CCCN(C)C2)cc1OC (stereo unspecified),i,?,i,i,i
CC(=O)N1N=C2c3ccccc3CCC2C1c1ccc(F)cc1 (stereo unspecified),i,?,?,?,?
N#Cc1c(NC(=S)NC(=O)c2ccccc2)sc2c1CCCC2,nt,i,?,i,?
CCOC(=O)c1c(NC(=O)CN2C(=O)NC3(CCCCC3C)C2=O)sc(C)c1C (stereo unspecified),i,?,?,i,?
COc1ccc(OC)c(-c2nnc3n2N=C(c2ccc(OC(F)F)c(OCC4CC4)c2)CS3)c1,?,?,12µM,5.8µM,?
COc1ccc(C2=Nn3c(nnc3-c3ccccc3F)SC2)cc1OC1CCCC1,?,?,?,8.2µM,?
COC(=O)c1sc(NC(=O)CSc2nnc(C(C)C)n2C)nc1C,i,i,i,i,i
COc1ccc(N(CC(=O)NCCc2ccccc2)C(=O)CCC(=O)Nc2ccccn2)cc1,i,i,i,i,i
COc1ccc(Cl)cc1NC(=O)COC(=O)c1ccc(C)o1,i,?,i,i,i
CC(=O)Nc1ccc(S(=O)(=O)N2CCN(CCC#N)CC2)cc1,i,i,i,i,i
C=C(C)CSc1nnc2[nH]c(=O)cc(N)n12,i[9.22 µM],18µM,nt,16µM,i
Cc1ccc(NC(=O)C2CCN(S(=O)(=O)c3cccc4nsnc34)CC2)cc1,nt,i,nt,i,nt
CCOC(=O)N1CCC(NC(=O)c2ccc3c(c2)N=C(CC)c2cc(C)ccc2S3)CC1,?,?,?,7.3µM,?
CC(C)Cc1csc(NC(=O)c2ccc(Br)cc2)c1C(=O)O,i,i,i,i,i
Oc1ccc(/C=N/NC(=S)NCc2ccco2)cc1,i,i,i,i,i
COc1ccc(C(CC(=O)O)NC(=O)Nc2ccccc2)cc1OC (stereo unspecified),i,i,i,i,i
Cc1ccccc1Cn1c(CN2CCc3ccccc3C2)nc2c1c(=O)n(C)c(=O)n2C,i,23µM,13µM,i,i
Cc1ccc(CONC(=O)c2cccc(C)c2)cc1,i,i,?,i,i
CC(C)(C)OC(=O)NCCCCCNC(=O)c1[nH]cnc1C(=O)Nc1ccccc1,i,?,?,i,i
COc1cc(-c2nnc(-c3ccncc3)o2)ccc1OCc1ccccc1,i,i,?,i,?
CC12CCC(C(=O)Nc3ccccc3-n3cccc3)(CC1=O)C2(C)C (stereo unspecified),i,?,i,i,i
Cc1cc(N)ncc1[N+](=O)[O-],i,i,nt,i,i
CCCCNC(=O)c1sc(=S)n(-c2ccccc2OC)c1N,i,21µM,i,i,i
C[n+]1ccnc2cc(Cl)ccc21,nt,5.8µM,nt,4.1µM,nt

# Screens deposited in PubChem by National Center for Advancing Translational Sciences (NCATS).
